Shown are actives, neighbours in structure and some others; about 4.1% of the full set was active somewhere.
hgDAF-12 ag – agonists of H. glycines DAF-12 nuclear receptor. 370,000 compounds, 1.8% hits. activation, % at 6.8 µM. HEK293 GAL4-hgDAF12 UAS-luciferase reporter, agonist luminescence; normalized to butyrate control. AID 687014;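 active = activation above a cutoff set at the mean of all screened compounds plus 3 SD, cut at about 10% in these data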;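 also: 0% = DMSO wells and 100% = sodium butyrate wells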
ssDAF-12 act – activates DAF-12 receptor from parasite S. stercoralis; HEK293 ssDAF-12/GRIP1 lit1-tk-luc reporter, luminescence; % of 3 µM dafachronic acid response; activation, % at 6.8 µM; 370,000 compounds, 1% hits; AID 652126;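 active = activation above the mean over all tested compounds plus 3 SD, cut at about 0.9% in these data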;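 also: 0% = DMSO-only wells and 100% = 3 µM delta7-dafachronic acid wells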
DAX1 inh-1 – inhibitors of human orphan nuclear receptor DAX1 (NR0B1). P51843. HEK293 Gal4-DAX1 luciferase reporter, luminescence. inhibition, % at 6.75 µM. 340,000 compounds, 0.99% hits. AID 504766;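 active = inhibition above the mean over all tested compounds plus 3 SD, cut at about 4.2% in these data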;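 also: 0% = DAX1-transfected cells with DMSO and 100% = empty-vector control cells with DMSO; inhibition shows as a rise in luminescence from relieved DAX1 repression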
Target sequence (P51843 207-470 limits assumed): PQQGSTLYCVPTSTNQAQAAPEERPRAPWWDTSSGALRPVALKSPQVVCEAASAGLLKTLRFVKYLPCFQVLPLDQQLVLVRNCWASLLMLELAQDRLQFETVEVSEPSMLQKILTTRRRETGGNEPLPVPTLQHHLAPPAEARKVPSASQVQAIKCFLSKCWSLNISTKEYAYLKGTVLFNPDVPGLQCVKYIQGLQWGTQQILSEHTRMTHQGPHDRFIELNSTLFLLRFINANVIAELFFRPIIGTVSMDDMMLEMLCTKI
DAX1 inh-2 – inhibitors of DAX1 repression of SF-1 activated StAR promoter; HEK293T StAR-luciferase reporter, SF-1/DAX-1 repression relief; inhibition, % at 6.8 µM; 370,000 compounds, 1.1% hits; AID 652010;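 active = inhibition above the mean over all tested compounds plus 3 SD, cut at about 3.6% in these data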;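 also: 0% = DAX-1 cells with DMSO and 100% = cells lacking DAX-1 with DMSO; higher inhibition means more luminescence from relief of DAX-1 repression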
hcDAF12 agonist – activators of H. contortus DAF-12 nuclear receptor | HEK293 hcDAF-12 lit1-tk-luc reporter, luminescence; 0% DMSO, 100% Δ7-dafachronic acid | activation, % at 6.8 µM | 370,000 compounds, 1.4% hits;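 active = activation above the mean of all tested compounds plus 3 SD, cut at about 5.5% in these data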;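 also: 100% = response to 3 µM Δ7-dafachronic acid high control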
Active calls of the source: *; x = not tested or not shown.

SMILES	hgDAF-12 ag	ssDAF-12 act	DAX1 inh-1	DAX1 inh-2	hcDAF12 agonist
COC(=O)c1sc(N2C(=O)c3oc4ccccc4c(=O)c3C2c2cccc(O)c2)nc1C (centres undefined)	-1	-1	1	0	0
O=C(Nc1ccc(N2CCCC2)cc1)c1cccc(Cl)c1	12*	0	2	3	6.0*
COC(=O)/C(=C/c1cn(C(C)=O)c2ccccc12)[N+](=O)[O-]	4	0	x	0	5.7*
CC1Cc2cc(C(=O)O)ccc2O1 (centres undefined)	1	-1	2	0	0
CC(C)c1ccc(NC(=O)c2ccccc2NC(=O)C2CCCCC2C(=O)O)cc1 (centres undefined)	9	1	5.4*	2	0
COc1ccc(-n2nc3ccc(N)cc3n2)cc1	1	-1	-2	1	-1
C=CCn1c(=O)c2ccccc2n2c(SCC(=O)O)nnc12	1	-1	0	1	2
CC(C)N1CCCCC(NC(=O)c2ccc(Br)cc2)C1=O (centres undefined)	0	-1	x	0	-3
Cc1cc(C(=O)CSc2nnnn2C)c(C)n1CCc1ccc(F)cc1	2	0	1	0	4
O=C(C(=O)N1CCN(C(=O)c2ccccc2C(F)(F)F)CC1)c1cccc(C(F)(F)F)c1	-2	0	x	0	-1
Cc1ccc(-c2nc3ccccc3o2)cc1NC(=S)NC(=O)c1cccs1	11*	0	2	0	1
Cc1cccc(C(=O)NCCc2ccccc2)c1	13*	0	3	3	3
COc1ccccc1C(=O)NNC(=O)c1ccc2ccccc2c1O	6	0	1	1	4
Nc1nc(SCC(=O)N2CCCC2)[nH]c(=O)c1NC(=O)c1ccco1	-1	2.3*	1	0	0
Cc1ccccc1N(CC(=O)N/N=C/c1ccc(Cl)cc1)C(=O)c1ccccc1	0	-1	0	0	-1
O=C(Cn1cc([N+](=O)[O-])cn1)NCCc1nc2ccccc2[nH]1	4	-1	1	1	0
COC(=O)c1ccccc1NC(=O)CS(=O)(=O)Cc1nc(-c2ccc(C)cc2)oc1C	-2	1.1*	-1	1	3
CC(=C/c1ccccc1)/C=N/n1c(C)n[nH]c1=S	2	-1	4.7*	0	-1
CC1CC(C(O)c2ccccn2)C(=O)C(C(O)c2ccccn2)C1 (centres undefined)	0	2.0*	-1	0	-2
Cc1cccc(OCC(=O)Oc2ccc(Cl)cc2)c1	1	-1	1	0	-1
c1ccc(COCCc2cn(Cc3ccccc3)c3ccccc23)cc1	6	0	x	1	1
O=C(COCc1ccccc1)NC1CCCCN(Cc2ccc(Cl)cc2)C1=O (centres undefined)	-2	-1	x	-1	-3
O=C(O)c1cccc2c(-c3ccccc3)c(-c3ccccc3)[nH]c12	-3	-1	-1	0	0
CC(C)[C@H](NC(=O)c1ccc(Cl)c([N+](=O)[O-])c1)C(=O)NCc1ccc(F)cc1	2	-1	4.6*	0	1
COc1ccc(N2CCN(CCCNC(=O)Cn3c(=O)c4cccn4c4c(C)ccnc43)CC2)cc1	2	-2	x	x	0
SMILES	hgDAF-12 ag	ssDAF-12 act	DAX1 inh-1	DAX1 inh-2	hcDAF12 agonist
CCOc1ccc(Br)cc1C(=O)N/N=C/c1c[nH]c2ccccc12	2	-1	3	0	0
CC(=O)c1ccc(Oc2ncnc3sccc23)cc1	11*	-1	3	3	2
COc1cccc(CNC(=O)[C@H]2CCCN2C(=O)[C@H]2CCCN2S(=O)(=O)c2cccc(C)c2)c1	-1	-2	x	0	-1
O=C(Nc1ccc(Br)cn1)c1cccc(C(=O)Nc2ccc(Br)cn2)c1	6	0	-1	1	0
COc1ccc(NC(=O)c2cc(C3CC3)on2)c(OC)c1	6	1.1*	1	2	5
CC(Cc1ccccn1)NC(=O)c1ccc(OC2CCN(CCc3ccccc3)CC2)cc1 (centres undefined)	2	-1	0	-2	0
COC(=O)c1c(-c2ccccc2)csc1NC(=O)c1ccco1	11*	-1	0	3	0
O=C(O)C(c1ccccc1)c1ccccc1	1	0	1	1	2
COc1ccc(-c2nc3cc(C)c(Br)c(C)n3c2Cc2ccccc2)cc1OC	0	-1	x	-1	-1
c1ccc(-c2ccc(-c3nc(-c4cccnc4)no3)cc2)cc1	7	0	2	3.8*	2
CSCCC(NC(=O)c1ccco1)C(=O)Nc1ccc(C)cn1 (centres undefined)	2	0	3	3.8*	3
COC(=O)[C@]12C[C@H](CC(=O)NCCC(C)C)C(=O)N(CCC3=CCCCC3)C1=C[C@H](COCc1ccccc1)O[C@@H]2C	-8	-1	x	1	-1
Cc1nc(N)sc1C(=O)N/N=C/c1c[nH]c2ccccc12	11*	-1	-1	0	5
Cc1cc(C(=O)CSc2nnnn2C)c(C)n1Cc1ccco1	12*	0	2	1	3
CC(C)CC(OC(=O)c1ccc(Cl)nc1)C(=O)NC1CCCC1 (centres undefined)	-1	1.1*	0	0	1
CC(=C/c1ccccc1)/C=N/n1c(-c2ccncc2)n[nH]c1=S	1	-2	-1	0	-2
COC1OC(CO)C(N(C)C(C)=O)C1O (centres undefined)	0	-1	4.8*	0	-3
O=C(Nn1c(SCc2cccc([N+](=O)[O-])c2)nc2ccccc2c1=O)c1ccccc1	13*	0	2	3	4
COc1ccccc1-c1noc(-c2cc(OC)c(OC)c(OC)c2)n1	-1	-1	1	0	-2
O=C(NNc1nc2ccccc2s1)Nc1ccc(Cl)c(Cl)c1	-7	-1	0	0	2
CCOC(=O)CNC(=O)CSc1nnc(-c2cccs2)o1	-1	-1	x	-1	0
CCOC(=O)C1(C(=O)OCC)N=C(c2ccccc2)C=C1c1ccccc1	-2	-1	x	-1	1
[O-][n+]1cccc2c(Br)cc(Br)c(O)c21	1	-1	4.5*	0	2
CCN(CC(=O)NCc1cccs1)C(=O)c1ccc(NS(=O)(=O)c2cccc([N+](=O)[O-])c2)cc1	0	-1	4.8*	1	1
COc1ccc(-c2cc3c(=O)n(CC(=O)NCc4cccnc4)ncn3n2)cc1	11*	0	-1	3.8*	6.1*

Screening results deposited in PubChem by The Scripps Research Institute Molecular Screening Center.
